Growth data for 40 compounds are collected here from PubChem BioAssay (NCI).

The panel holds about 83,000 compounds, 20% with a hit somewhere; the sample as a whole holds those more often.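 Plates (96-well) were seeded with cells, treated with compound at one concentration, and incubated for 48 hours before percent growth was determined.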 A number with no mark means an inactive call. Active and inactive are the calls of the source. How the source made its calls: active means growth percent below 10; inactive means the rest.

The assay concerns MDA-MB-468 breast. Description: NCI-60 one-dose screen, 48 h (100 = growth as untreated, 0 = no growth, -100 = all killed). The conditions noted are these: 10 µM unless noted.
Regarding `Cc1ccc(C(=O)NN)cc1`, the growth is 106%.
Consider `Nc1ncnc2c1c(-c1ccc(Oc3ccccc3)cc1)nn2CC1SSCC1O` (stereo not given), for which the growth is -24.8% (active).
On to `C#Cc1ccc(-n2c(/C=C/c3ccc4ccccc4n3)nc3ncccc3c2=O)cc1`, for which the growth is -68.1% (active).
For `Cc1ccccc1Nc1nc2nonc2nc1Nc1cccc(C)c1C` the value was 12.3%; for `C[n+]1ccccc1C[n+]1ccccc1`, 117%.
For `COC(=O)C(CC=O)C(=O)C(=O)Nc1cccc(C(F)(F)F)c1` (stereo not given) the value was 104%; for `N#Cc1cccc(CN2CCc3ncn(Cc4ccc(Cl)cc4)c(=O)c3C2)c1`, -21.8% (active); for `Clc1ccccc1Nc1nnc(-c2ccncc2)s1`, 110%.
For `CNc1ncc(-c2ccc(C(F)(F)F)cc2)c(NC2CCCCCC2)n1` the value was 74.9%; for `CCOC(=O)c1c(C)nc2c(c1N)CC(=O)N2Cc1cc(F)cc(Cl)c1`, 84.9%.
On to `O=C(CN1CCNCC1)N1CCOCC1`, for which the growth is 117%.
The figure for `O=c1c2ccccc2nc(COc2ccccc2)n1NS(=O)(=O)c1ccc(Cl)cc1` is 40.4%; for `COc1cc(/C=C/c2cc(/C=C/c3ccc(O)c(OC)c3)[nH]c(=O)n2)ccc1O` it is 6.34% (active).
For `COc1cccc(/C=C/C(=O)c2sc(Nc3ccc(O)cc3)nc2C)c1` the value was 97.2%.
For `O=c1oc2ccccc2cc1-c1cc(-c2ccc(-c3cc(-c4cc5ccccc5oc4=O)nc(-c4cc5ccccc5oc4=O)c3)cc2)cc(-c2cc3ccccc3oc2=O)n1` the value was 84.3%; for `CC(=O)C1=C(C)NC(NNc2ccccc2)=NC1c1ccc([N+](=O)[O-])cc1` (stereo not given), 92.3%.
Turning to `O=C1Nc2ccccc2/C1=C/c1nc2ccccc2c(=O)[nH]1`, the growth is 93%.
For `O=C(Cn1c(C(=O)c2ccccc2)nc2ccccc21)c1ccc(F)cc1` the value was 35.1%.
In the case of `CCO/C=N/S(=O)(=O)c1cc2c(cc1Cl)NC=NS2(=O)=O`, the growth is 98.3%.
The figure for `S=c1nn[nH]c2ccccc12` is 117%; for `COc1ccc(-c2cnc3ccccc3n2)cc1` it is 99.7%; for `CCN(CC)c1ccc(C(=N)c2ccc(N(CC)CC)cc2)cc1` it is -24.8% (active).
Turning to `CC[C@]12C=CCN3CC[C@@]4(c5ccc(OC)cc5N(C)[C@H]4[C@@](O)(C(=O)OC)[C@@H]1OC(=O)CCC(=O)O[C@H]1CC[C@H]4[C@@H]5CCC6=CC(=O)CC[C@@H]6[C@H]5CC[C@]14C)[C@@H]32`, the growth is -30.2% [100 µM] (active).
For the compound `COc1cc2cc(Oc3ccc(NC(=O)c4ccccc4)cc3)c(C)nc2cc1OC`, the growth was 98.4%.
The figure for `COc1ccc(SC2c3ccc(O)cc3Oc3nc(N)c(C#N)c(N)c32)cc1` (stereo not given) is 89.6%; for `CCCCOc1ccc(/C=C2/SC(N3CCOCC3)=NC2=O)cc1OCC` it is 97.8%.
For the compound `O=S(=O)(NCCCNc1nccc(-c2[nH]c(-c3ccccc3)nc2-c2ccc(F)c(O)c2)n1)c1cccc(F)c1`, the growth is 66.5%.
For `Cc1ccc(Nc2cc(N)nc(N)n2)cc1`, the growth was 92.2%.
For `O=C1C(N2CCN(c3ccccc3)CC2)=C(Cl)C(=O)c2ncccc21` the value was -62.8% (active); for `CCCCC[C@@H]1Cc2cc(O)c(C(=O)O)c3c2[C@H](C[C@]2(OC[C@@H](CC(=O)[C@@](C)(CC)C(=O)OC)[C@@H]2C)O3)O1`, 110%; for `COc1cc2oc(-c3cccc(C(=O)Nc4ccc(Cl)cc4)c3)cc(=O)c2c(O)c1OC`, 43.7%.
Turning to `CC1(C)C2CC1C1(/C=N\Nc3ccccc3)C(C2)C(C#N)(C#N)C1(C#N)C#N` (stereo not given), the growth is 94.8%.
The figure for `NC1=NN(O)C2=CC([N+](=O)[O-])C=CC2=N1` (stereo not given) is 107%; for `COc1ccc(-c2ccc(O)c(C(=O)/C=C/c3cc(OC)c(OC)c(OC)c3)c2)cc1` it is 85.2%; for `O=C(NOC(=O)c1ccccc1)c1ccccc1` it is 105%.
The figure for `C=C1C(=O)O[C@H]2[C@H]1CC/C(COC(=O)NCc1cc3ccccc3[nH]1)=C\CC[C@@]1(C)O[C@@H]21` is 19.3%; for `O=C(CCCCCCN1CC(=O)N2[C@@H](c3cccc(Cl)c3)c3[nH]c4ccccc4c3C[C@H]2C1=O)NO` it is 47.2%.
The figure for `O=C1C(=O)N(Cc2ccc(-c3ccccc3)cc2)c2ccc(OC(F)(F)F)cc21` is 25%.
Take `CC(O)(CO)c1ccccc1` (stereo not given): the growth was 99.6%.
For `NC1(C(=O)O)CSSC1` the value was 29.6%.
